The source of these data is PubChem BioAssay AID1671188 (National Center for Advancing Translational Sciences (NCATS), 2021).

“And” between values parts separate entries of the source, which are not always exact repeats. Equal entries are not always repeated. About 250 (0.25%) of roughly 100,000 compounds were called active. Inconclusive results (about 7%) are left out. The call rests on the fitted dose curve; in most records, active means well fitted inhibition curve with a large enough effect; inconclusive means small, poorly fitted or top-dose-only effect; inactive means flat fitted curve, though single readings scatter. What follows is part of a selection rich in actives, with near analogues and random picks from the rest.
On the % scale 0 is the no-effect control and ±100 the full control effect; potency means the concentration at half of the fitted maximal effect.

Chain of Alanine aminotransferase 2 (Homo sapiens) (Q8TD30 whole entry, looked up): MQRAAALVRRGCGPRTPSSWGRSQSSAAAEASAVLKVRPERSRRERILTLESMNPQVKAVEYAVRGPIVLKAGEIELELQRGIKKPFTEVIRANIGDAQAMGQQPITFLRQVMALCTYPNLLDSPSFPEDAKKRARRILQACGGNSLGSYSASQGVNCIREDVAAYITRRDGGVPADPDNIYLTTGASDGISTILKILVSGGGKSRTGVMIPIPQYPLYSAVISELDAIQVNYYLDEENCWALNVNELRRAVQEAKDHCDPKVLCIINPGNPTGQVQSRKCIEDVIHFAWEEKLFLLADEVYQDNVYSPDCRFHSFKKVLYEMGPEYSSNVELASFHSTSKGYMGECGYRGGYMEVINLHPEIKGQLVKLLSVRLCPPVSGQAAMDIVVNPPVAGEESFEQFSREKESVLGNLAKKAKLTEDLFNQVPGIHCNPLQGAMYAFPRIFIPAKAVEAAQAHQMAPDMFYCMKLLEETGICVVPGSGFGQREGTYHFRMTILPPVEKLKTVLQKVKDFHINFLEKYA

The assay concerns the target Alanine aminotransferase 2 (Homo sapiens) (UniProt Q8TD30). The experiment in a line: Primary qHTS assay for inhibitors of Glutamate pyruvate transaminase 2 (GPT2). Further: nearly all actives have a fitted effect of over 60% in size. The note with it: Recombinant GPT2, coupled pyruvate oxidase/HRP Amplex Red fluorescence; series mostly up to 57.7 µM; activity change, negative = inhibition: at the top concentration. Here is the method: Assay Provider: Zhenghe John Wang Ph.D.
Case Western Reserve University, Cleveland OH
Glutamate pyruvate transaminase 2 (GPT2) catalyzes the reversible transamination of glutamate and pyruvate to provide a-ketoglutarate and alanine. We have optimized an assay for GPT2 enzymatic activity that couples pyruvate formation to detection of fluorescence using an established pyruvate oxidase/horseradish peroxidase / Amplex Red system.
Screening conditions were 250uM a-KG, 2mM L-alanine, and 10ng/uL GPT2 in […] of solution; 10uL of Amplex reaction mix (outlined below) were added so that final concentrations of Amplex reagents in 50uL were 0.2mM ThPP, 0.2U/mL PO and HRP, and 50uM Amplex.
NOTE: The volume of GPT2 in the system depends on the activity of it. The activity is different every batch. You need to test the activity before the assay. For full plate assay with automation, plate 20uL of GPT2 buffer to pin into, then add 10uL of GPT2 dilution followed immediately by 10uL of substrate dilution. 2 Columns of the plate were devoted to GPT2 buffer ([…] PH7.5, 0.0001% Tween) + 50uM AOA (known GPT2 inhibitor) to serve as a positive control. Complete the assay as normal. Amplex-red buffer: […] PH7.5, 1 mM EDTA, 1 mM MgCl2.
1. Combine a-KG and L-alanine at desired concentrations and incubate for at least 10 minutes at 37C. Stocks of L-alanine and a-KG are diluted in distilled water. However, the stocks were diluted in GPT2 buffer for the assay.
2. Prepare GPT2 dilution at the desired concentration in GPT2 buffer.
3. Plate 40uL of GPT2 dilution with 40uL of substrate dilution and let incubate for 30 minutes at room temperature.
4. Add 20uL of Amplex reaction mix prepared as follows: 1.5uL 200U/mL Horseradish Peroxidase, 200mM Thiamine Pyrophosphate, 200U/mL Pyruvate Oxidase; 7.5uL 10mM Amplex Red; 288uL Amplex Buffer.
5. Incubate for 30 minutes at room temperature in the dark, then image using AM_Amplex_Fluorescence on plate reader nearest the window.
Take `Cc1ccc(NC(=O)C2CCc3nnc(C4CCN(C(=O)NC(C)(C)C)CC4)n32)cc1` (stereo unspecified): the outcome was inactive.
With `COC(=O)[C@@H]1CN(C(=O)c2cccnc2)CCN1C(C)=O`, the “activity change, negative = inhibition” value was -50.5% [at 88.5 µM] (inactive).
For the compound `CCC(=O)Nc1cc(C(=O)NCc2ccc(N3CCOCC3)cc2)c2ccc(C)nc2c1`, the outcome was inactive.
On to `CC(=O)N1C[C@@H]2CCCN3CCC[C@@H]([C@H]23)[C@H]1CCCC(=O)N1CCN(C2CCN(C)CC2)CC1`, for which the outcome was inactive.
Consider `CN(Cc1cccnc1)C(=O)CC(c1ccccc1)c1ccc(Cl)cc1` (stereo unspecified), for which the result was inactive.
On the same count and under the same terms, the same measure for `COc1ccc(CC(=O)N2CCN(C(=O)c3nc4cccnc4n(Cc4ccc(OC)cc4)c3=O)CC2)cc1`: “inactive”.
Regarding `OCC1(CN2CCCC2)CCN(Cc2ccc(OC(F)(F)F)cc2)CC1`, the “activity change, negative = inhibition” value was -6.92% (inactive).
Take `CC(NC(=O)c1ccc(C(C)(C)C)cc1)C(=O)N1CCN(c2ccccn2)CC1` (stereo unspecified): the outcome was inactive.
In the case of `COc1ccccc1Cn1c(=O)c(C(=O)NCc2ccc(F)cc2)nc2cccnc21`, the outcome was inactive.
As for `CCC(C)Oc1ccccc1CN1CCC(CO)(CN2CCCC2)CC1` (stereo unspecified), the “activity change, negative = inhibition” value was -20.3% (inactive).
For the compound `Cc1cc(N)n(CC(=O)N[C@@H]2COCC[C@H]2Oc2ccc(C(N)=O)cc2)n1`, the outcome was inactive.
`COCCN1C[C@H]2CN(C(=O)c3ccc(C(F)(F)F)cc3)CCN2C1=O`: the activity change, negative = inhibition is 3.47% [at 88.5 µM] (inactive).
In the case of `O=C(CC1CCN(C(=O)c2ccco2)C1)N1CCOCC1` (stereo unspecified), the “activity change, negative = inhibition” value is -3.27% (inactive).
The same measure, in the same setting: the same measure for `O=C(NCC1CCCO1)c1csc(N2CCN(c3ccccc3F)CC2)n1` (stereo unspecified): -18.5% (inactive).
Turning to `O=S(=O)(Cc1ccccc1)N1CC(c2nc(-c3ccncc3)no2)C1`, the “activity change, negative = inhibition” value was 2.41% (inactive).
`COc1ccccc1CN1CC[C@@H](CO)N(C)c2ncccc2C1`: the “activity change, negative = inhibition” value is -5.98% [at 88.5 µM] (inactive).
For `CNC(=O)c1ccccc1Nc1nc(Nc2ccc(N3CCOCC3)cc2OC)ncc1Cl`, the Potency was 10.9 µM (active) and 7.08 µM (active).
For `CC[C@H]1CN(S(=O)(=O)c2ccc(OC)cc2)CC[C@H]1CC(=O)Nc1ccccc1`, the outcome was inactive.
In the case of `COc1ccc(C(=O)N2C[C@@H](Oc3cccnc3)C[C@H]2C(=O)N2CCOCC2)cc1`, the result was inactive.
As for `O=C1[C@H]2CN(Cc3ccc(Cl)c(F)c3)C[C@H]2C(=O)N1CCc1ccccc1`, the outcome was inactive.
As for `Cc1cc(Cl)ccc1S(=O)(=O)N1CCn2c(nn(CC3CC3)c2=O)C1`, the “activity change, negative = inhibition” value was 1.51% (inactive).
In the case of `CCOc1ccc(CCCC(=O)N2CC[C@@](C)(O)[C@@H](O)C2)cc1C`, the “activity change, negative = inhibition” value was 3.96% (inactive).
For the compound `COc1ccccc1Nc1ncc2c(n1)CN(C(=O)COc1ccccc1)CCN2`, the “outcome” value was “inactive [at 88.5 µM]”.
For `O=C(c1ccc(C(F)(F)F)cc1)N1CCN(c2ccnc3ccnn23)CC1`, the Potency entry was “inactive”.
Turning to `NC1(C(=O)NCCC2CCCN(Cc3ccc4occc4c3)C2)CC1` (stereo unspecified), the “activity change, negative = inhibition” value was -9.89% (inactive).
On to `c1ccc2c(CN3CCC[C@H]3c3nc(-c4ccnc(N5CCOCC5)c4)no3)c[nH]c2c1`, for which the “activity change, negative = inhibition” value is 1.43% [at 88.5 µM] (inactive).
